The target in assay [1] is rat Thyrotropin Releasing Hormone Receptor (TRH), Trhr (gene 25570) (UniProt Q01717). The assay is described as follows: NVS_GPCR_rTRH: NovaScreen (NVS) G Protein-Coupled Receptor Assay for rat Thyrotropin Releasing Hormone Receptor (TRH) (AID 2283329).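 Note: hit means lower bound tracer signal versus DMSO baseline.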 Put shortly:
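Competitive radioligand binding on rat forebrain membrane preparations, with filtration and scintillation readout after 4 h. Primary testing in duplicate at 25 uM; actives confirmed in concentration-response. DMSO defined baseline.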

The target of assay [2] is Estrogen receptor (Homo sapiens) (UniProt P03372). The assay is described as follows: OT_ER_ERaERa_0480: Odyssey Thera (OT) 8-hour HEK293T Protein-Complementation Assay for Estrogen Receptor-alpha/-alpha Homodimer (AID 2283351).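 Note: rise in fluorescence from reassembled reporter fragments on ERα LBD homodimer in nucleus or whole cell.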 Put shortly:
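Read-out: fluorescence intensity rise relative to DMSO, nuclear for agonists, nuclear plus cytoplasmic for antagonists. Construct is the ERα LBD (aa 310-547) homodimer fragment-complementation pair, stably expressed in HEK293T; exposure 8 h.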

Assay [3] has as its target T1, Estrogen receptor (Homo sapiens) + Estrogen receptor beta (Homo sapiens) (UniProt P03372+Q92731). The assay is described as follows: OT_ER_ERaERb_0480: Odyssey Thera (OT) 8-hour HEK293T Protein-Complementation Assay for Estrogen Receptor-alpha/-beta Heterodimer (AID 2283352). Put shortly:
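Fluorescence increase from reconstituted reporter fragments, quantified by laser scanning cytometer, reflects ER-alpha/ER-beta heterodimer formation in human HEK293T cells. Exposure 8 h; positive-direction fitting against DMSO vehicle.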

In assay [4] the target is Androgen Receptor/SRC-1 Co-activator, AR (gene 367) (UniProt P10275). The assay is described as follows: OT_AR_ARSRC1_0960: Odyssey Thera (OT) 16-hour HEK293T Protein-Complementation Assay for Androgen Receptor/SRC-1 Co-activator (AID 2283353).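 Note: actives raise the signal above DMSO so potency reflects increased AR and SRC-1 complex.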 Put shortly: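 Readout: 488 nm nuclear-to-cytoplasmic fluorescence ratio from imaging of at least 400 cells per image, 16 h post-dose. Reporter is Venus YFP complementation between AR and SRC-1 fusions, stably expressed in HEK293T; activity scored upward relative to DMSO.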

Assay [5] has the same target. The assay is described as follows: OT_AR_ARSRC1_0480: Odyssey Thera (OT) 8-hour HEK293T Protein-Complementation Assay for Androgen Receptor/SRC-1 Co-activator (AID 2283354).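 Note: hits raise the complementation signal above DMSO so AC50 marks enhancers.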 Put shortly: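 Reconstituted split-Venus YFP signal from AR–SRC-1 interaction, read by imaging 8 h post-dose in stable HEK293T lines. The 488 nm nucleus-to-cytoplasm ratio (≥400 cells/image) was fitted upward against DMSO.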

Assay [6] addresses T1, Estrogen receptor (Homo sapiens) + Estrogen receptor beta (Homo sapiens). The assay is described as follows: OT_ER_ERaERb_1440: Odyssey Thera (OT) 24-hour HEK293T Protein-Complementation Assay for Estrogen Receptor-alpha/-beta Homodimer (AID 2283356).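 Note: heteromer of ER alpha and ER beta binding domains; hits raise reporter fluorescence and both agonists and antagonists give an increase.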 Put shortly:
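Fragment complementation between ER alpha (310-547) and ER beta (263-489) ligand-binding domains in HEK293T cells; signal read 24 h post-dosing by laser scanning cytometer. Gain of fluorescence relative to DMSO fitted.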

The target in assay [7] is Estrogen receptor beta (Homo sapiens) (UniProt Q92731). The assay is described as follows: OT_ER_ERbERb_0480: Odyssey Thera (OT) 8-hour HEK293T Protein-Complementation Assay for Estrogen Receptor-beta/-beta Homodimer (AID 2283357).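 Note: active means signal gain over DMSO baseline.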 Put shortly: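 ER-beta LBD homodimer PCA stably expressed in HEK293T; 8 h compound exposure, then formaldehyde fixation and Draq5 staining. Gain in nuclear/cytoplasmic fluorescence intensity versus DMSO vehicle, read on laser scanning cytometer.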

Assay [8] deals with human Peripheral-type Benzodiazepine Receptor (PBR), TSPO (gene 706) (UniProt P30536). The assay is described as follows: NVS_MP_hPBR: NovaScreen (NVS) Membrane Protein Assay for human Peripheral-type Benzodiazepine Receptor (PBR) (AID 2283331).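 Note: hits reduce radioligand binding relative to DMSO baseline.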 Put shortly:
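Cell-free binding to human colonic membrane preparations measured by filter-based scintillation counting after 1 h. Compounds first run at 25 uM in duplicate, then concentration series for actives; signal loss against DMSO baseline.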

Assay [9] deals with rat Peripheral-type Benzodiazepine Receptor (PBR), Tspo (gene 24230) (UniProt P16257). The assay is described as follows: NVS_MP_rPBR: NovaScreen (NVS) Membrane Protein Assay for rat Peripheral-type Benzodiazepine Receptor (PBR) (AID 2283335). Put shortly:
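Single-concentration duplicate screening at 25 uM preceded concentration-series retesting of actives. Binding of a specific radioligand to rat kidney membrane PBR was read by filtration radiodetection after 1 h, with plate-wise positive and negative controls.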

In assay [10] the target is chimpanzee Androgen Receptor (AR), AR (gene 747460) (UniProt O97775). The assay is described as follows: NVS_NR_cAR: NovaScreen (NVS) Nuclear Receptor Binding Assay for chimpanzee Androgen Receptor (AR) (AID 2283346).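 Note: radioligand displacement from AR measured by scintillation counting in a cell-free assay; a loss of bound radioligand signal versus DMSO counts as binding.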 Put shortly: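 Cell-free competition binding with insect-cell (Sf9/Sf21) extracted chimpanzee AR; scintillation signal from lysate at 72 h. Screened in duplicate at 25 uM, then concentration-response for actives; fitting relative to DMSO.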

Assay [11] concerns the target human Androgen Receptor (AR), AR (gene 367) (UniProt P10275). The assay is described as follows: NVS_NR_hAR: NovaScreen (NVS) Nuclear Receptor Binding Assay for human Androgen Receptor (AR) (AID 2283332). Put shortly: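 Radioligand competitive binding, scintillation read-out, in cell-free extract from LnCAP, measured 20 h after dosing. Screened first in duplicate at 25 uM, then concentration series for actives; activity fitted against DMSO.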

In assay [12] the target is Voltage-gated inwardly rectifying potassium channel KCNH2 (Homo sapiens) (UniProt Q12809). The assay is described as follows: NVS_IC_hKhERGCh: NovaScreen (NVS) Ion Channel Assay for human Potassium Channel ERG (KhERGCh) (AID 2283333). Put shortly: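 Membranes from CHO cells expressing human ERG; displacement of radioligand measured by filtration and scintillation after 0.75 h. Single-concentration duplicate screen at 25 uM, then concentration-response for actives; DMSO baseline.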

A short description of assay [13]: NVS_IC_rCaBTZCHL: NovaScreen (NVS) Ion Channel Assay for Calcium Channel, Type L, Benzothiazepine Site (CaBTZCHL) (AID 2283337). Put shortly: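 Rat cortical membrane preparation, cell-free. Radioligand displaced by test chemical; 1.5 h incubation; filtration, scintillation count. DMSO = negative control/baseline. Primary: duplicate, 25 uM; secondary: concentration series.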

Assay [14] deals with bovine Gamma-Aminobutyric Acid Type A Receptor Agonist (GABAR Agonist), GABRA1 (gene 780973) (UniProt P08219). The assay is described as follows: NVS_LGIC_bGABAR_Agonist: NovaScreen (NVS) Ligand-Gated Ion Channel Assay for bovine Gamma-Aminobutyric Acid Type A Receptor Agonist (GABAR Agonist) (AID 2283338). Put shortly:
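Radioligand binding to bovine cerebellar membranes in agonist format, read by filter-based scintillation counting after 1 h. Primary screen in duplicate at 25 uM, with actives followed in concentration series. Gain of signal versus DMSO.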

Assay [15] addresses rat Glutamate, MK-801 Agonist Site (GluNMDA_MK801), Grin1 (gene 24408) (UniProt P35439). The assay is described as follows: NVS_LGIC_rGluNMDA_MK801_Agonist: NovaScreen (NVS) Ligand-Gated Ion Channel Assay for rat Glutamate, MK-801 Agonist Site (GluNMDA_MK801) (AID 2283340). Put shortly:
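Rat forebrain membrane preparation; MK-801-site radioligand binding read by filtration and scintillation after 1.5 h. Single-point 25 uM duplicate screen, followed by singleton concentration series to 50 uM max; DMSO baseline.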

The test system of assay [16] is guinea pig Histamine Receptor (H2), gene 100729734. The assay is described as follows: NVS_GPCR_gH2: NovaScreen (NVS) G Protein-Coupled Receptor Assay for guinea pig Histamine Receptor (H2) (AID 2283342). Put shortly: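 Guinea pig striatal membrane preparation with specific radioligand; bound counts measured by filtration and scintillation 1 h post-dosing, DMSO as baseline. Chemicals passing a 25 uM duplicate screen were titrated to a 50 uM maximum.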

Assay [17] concerns the target bovine Estrogen Receptor (ER), ESR1 (gene 407238) (UniProt P49884). The assay is described as follows: NVS_NR_bER: NovaScreen (NVS) Nuclear Receptor Binding Assay for bovine Estrogen Receptor (ER) (AID 2283345).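 Note: actives lower the bound radioligand count which means they displace the ER ligand.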 Put shortly: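 Displacement of a radioligand from estrogen receptor in bovine uterine membrane preparations; scintillation signal taken at 18 hours, DMSO as baseline. Single-concentration duplicates (25 uM) preceded concentration-response follow-up of actives.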

Records with an inconclusive call do not appear. Active and inactive are the calls of the source. Rule for the calls: active = hit-call score of the fitted dose curve at least 0.9, where 1 is the maximum; inconclusive = response in the unintended direction; inactive = score below 0.9.

Sequence of rat Peripheral-type Benzodiazepine Receptor (PBR), Tspo (gene 24230) (P16257 whole entry, looked up): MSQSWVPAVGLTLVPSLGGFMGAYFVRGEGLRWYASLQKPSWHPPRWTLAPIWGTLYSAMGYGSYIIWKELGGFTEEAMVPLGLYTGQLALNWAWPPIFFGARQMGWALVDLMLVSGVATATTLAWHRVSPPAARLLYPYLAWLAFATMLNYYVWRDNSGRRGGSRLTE
Sequence of Estrogen receptor (Homo sapiens) (P03372 whole entry, looked up, the tested form may be a part): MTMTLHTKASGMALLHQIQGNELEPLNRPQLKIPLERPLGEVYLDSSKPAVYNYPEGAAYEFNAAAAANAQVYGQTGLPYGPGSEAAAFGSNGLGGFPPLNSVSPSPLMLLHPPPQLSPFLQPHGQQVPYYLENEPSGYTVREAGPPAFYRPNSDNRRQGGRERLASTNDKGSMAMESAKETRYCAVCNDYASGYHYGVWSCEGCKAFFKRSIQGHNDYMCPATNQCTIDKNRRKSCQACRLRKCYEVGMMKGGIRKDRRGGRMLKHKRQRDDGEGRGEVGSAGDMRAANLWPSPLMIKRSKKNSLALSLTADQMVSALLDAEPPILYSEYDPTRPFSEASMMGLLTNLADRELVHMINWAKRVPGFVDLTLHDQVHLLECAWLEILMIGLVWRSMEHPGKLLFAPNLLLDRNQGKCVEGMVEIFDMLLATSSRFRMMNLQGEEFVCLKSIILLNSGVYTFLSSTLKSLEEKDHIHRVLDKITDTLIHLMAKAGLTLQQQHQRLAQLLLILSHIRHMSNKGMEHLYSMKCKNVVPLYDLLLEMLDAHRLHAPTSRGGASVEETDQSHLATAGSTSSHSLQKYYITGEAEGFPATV
T1 sequence (P03372 whole entry, looked up, the tested form may be a part): as above
T1 sequence (Q92731 whole entry, looked up, the tested form may be a part): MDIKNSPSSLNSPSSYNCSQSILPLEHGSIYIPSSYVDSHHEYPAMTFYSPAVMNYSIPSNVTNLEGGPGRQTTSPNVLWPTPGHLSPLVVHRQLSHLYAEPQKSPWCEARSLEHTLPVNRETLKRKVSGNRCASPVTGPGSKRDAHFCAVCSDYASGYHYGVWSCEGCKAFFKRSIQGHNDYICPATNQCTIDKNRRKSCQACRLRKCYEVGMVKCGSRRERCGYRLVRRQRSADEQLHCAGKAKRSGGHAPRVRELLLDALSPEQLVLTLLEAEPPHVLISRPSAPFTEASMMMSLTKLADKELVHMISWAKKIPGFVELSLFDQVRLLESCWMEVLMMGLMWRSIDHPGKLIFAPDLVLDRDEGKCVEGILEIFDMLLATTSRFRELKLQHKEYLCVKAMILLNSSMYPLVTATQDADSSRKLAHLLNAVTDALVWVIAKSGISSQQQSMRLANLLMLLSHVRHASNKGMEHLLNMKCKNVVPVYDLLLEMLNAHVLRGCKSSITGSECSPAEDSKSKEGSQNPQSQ
Sequence of chimpanzee Androgen Receptor (AR), AR (gene 747460) (O97775 whole entry, looked up): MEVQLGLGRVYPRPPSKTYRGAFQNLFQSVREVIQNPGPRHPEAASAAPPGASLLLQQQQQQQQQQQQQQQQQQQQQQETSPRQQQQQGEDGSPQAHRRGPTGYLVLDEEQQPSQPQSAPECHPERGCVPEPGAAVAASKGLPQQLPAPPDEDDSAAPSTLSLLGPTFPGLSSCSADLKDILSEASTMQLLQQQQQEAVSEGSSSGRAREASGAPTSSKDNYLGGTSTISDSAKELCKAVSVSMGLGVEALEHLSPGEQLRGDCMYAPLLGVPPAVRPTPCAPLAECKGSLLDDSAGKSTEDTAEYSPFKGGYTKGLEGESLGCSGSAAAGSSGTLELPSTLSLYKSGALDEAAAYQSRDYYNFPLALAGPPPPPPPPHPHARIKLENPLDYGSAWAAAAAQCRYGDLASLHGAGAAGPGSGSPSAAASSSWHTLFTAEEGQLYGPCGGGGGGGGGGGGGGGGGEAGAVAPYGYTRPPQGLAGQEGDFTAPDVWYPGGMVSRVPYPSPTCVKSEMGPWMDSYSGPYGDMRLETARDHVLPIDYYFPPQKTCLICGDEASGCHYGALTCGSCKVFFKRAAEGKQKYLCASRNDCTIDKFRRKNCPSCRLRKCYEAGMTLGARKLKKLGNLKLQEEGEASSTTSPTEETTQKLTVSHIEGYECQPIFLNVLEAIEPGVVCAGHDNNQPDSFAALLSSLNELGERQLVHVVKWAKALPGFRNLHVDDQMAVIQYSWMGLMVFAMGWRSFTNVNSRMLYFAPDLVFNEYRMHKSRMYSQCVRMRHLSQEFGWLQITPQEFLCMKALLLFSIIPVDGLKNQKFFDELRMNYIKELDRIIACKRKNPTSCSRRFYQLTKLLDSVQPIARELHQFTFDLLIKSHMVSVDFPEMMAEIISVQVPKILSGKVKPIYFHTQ
Sequence of Androgen Receptor/SRC-1 Co-activator, AR (gene 367) (P10275 whole entry, looked up, the tested form may be a part): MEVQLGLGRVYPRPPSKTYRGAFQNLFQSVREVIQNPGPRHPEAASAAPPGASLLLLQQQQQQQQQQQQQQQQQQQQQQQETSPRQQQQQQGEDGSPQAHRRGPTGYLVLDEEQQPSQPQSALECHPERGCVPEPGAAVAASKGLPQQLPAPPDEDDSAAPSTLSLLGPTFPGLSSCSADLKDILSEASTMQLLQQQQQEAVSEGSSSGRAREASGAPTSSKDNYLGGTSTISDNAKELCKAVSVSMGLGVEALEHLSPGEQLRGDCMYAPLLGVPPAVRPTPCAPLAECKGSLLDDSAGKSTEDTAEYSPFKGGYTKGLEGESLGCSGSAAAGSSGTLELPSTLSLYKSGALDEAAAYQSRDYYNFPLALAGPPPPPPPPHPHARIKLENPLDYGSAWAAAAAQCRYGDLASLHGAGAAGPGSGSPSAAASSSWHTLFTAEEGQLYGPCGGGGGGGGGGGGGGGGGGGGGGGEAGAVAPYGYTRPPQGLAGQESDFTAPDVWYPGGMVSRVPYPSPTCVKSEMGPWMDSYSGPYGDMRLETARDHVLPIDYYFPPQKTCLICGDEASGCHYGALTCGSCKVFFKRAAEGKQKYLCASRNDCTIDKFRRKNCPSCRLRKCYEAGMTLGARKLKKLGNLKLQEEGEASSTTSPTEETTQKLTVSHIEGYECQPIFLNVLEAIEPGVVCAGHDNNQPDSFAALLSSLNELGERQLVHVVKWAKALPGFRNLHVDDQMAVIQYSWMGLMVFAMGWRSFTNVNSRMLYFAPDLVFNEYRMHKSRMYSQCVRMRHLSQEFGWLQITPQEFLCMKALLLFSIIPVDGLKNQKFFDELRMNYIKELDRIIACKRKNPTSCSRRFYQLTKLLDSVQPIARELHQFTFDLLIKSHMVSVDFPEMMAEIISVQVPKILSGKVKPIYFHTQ
Sequence of human Peripheral-type Benzodiazepine Receptor (PBR), TSPO (gene 706) (P30536 whole entry, looked up): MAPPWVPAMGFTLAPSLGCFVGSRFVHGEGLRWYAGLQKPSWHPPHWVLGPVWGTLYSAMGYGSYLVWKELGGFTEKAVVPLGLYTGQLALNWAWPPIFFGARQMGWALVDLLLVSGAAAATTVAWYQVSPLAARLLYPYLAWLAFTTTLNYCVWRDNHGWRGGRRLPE
Sequence of Estrogen receptor beta (Homo sapiens) (Q92731 whole entry, looked up, the tested form may be a part): as the sequence (Q92731 whole entry, looked up, the tested form may be a part) above
Sequence of rat Thyrotropin Releasing Hormone Receptor (TRH), Trhr (gene 25570) (Q01717 whole entry, looked up): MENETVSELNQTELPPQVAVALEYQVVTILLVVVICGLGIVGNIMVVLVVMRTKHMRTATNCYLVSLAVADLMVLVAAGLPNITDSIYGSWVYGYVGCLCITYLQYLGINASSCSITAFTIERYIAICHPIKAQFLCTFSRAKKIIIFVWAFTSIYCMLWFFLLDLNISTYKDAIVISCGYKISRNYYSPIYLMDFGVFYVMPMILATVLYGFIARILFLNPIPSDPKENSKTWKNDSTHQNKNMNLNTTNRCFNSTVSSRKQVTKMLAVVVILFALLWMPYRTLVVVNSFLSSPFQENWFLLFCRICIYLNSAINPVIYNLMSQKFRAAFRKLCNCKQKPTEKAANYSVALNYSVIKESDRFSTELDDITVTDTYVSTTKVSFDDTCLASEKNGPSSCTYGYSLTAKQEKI

For `COc1cc([N+](=O)[O-])ccc1N`, the molecule was classed as inactive in [1], in assay [2], in [3], in assay [4], in assay [5] and in [6]. Also, in assay [7], the molecule was called inactive.
As usually defined, the AC50 is the concentration giving half of the maximal activity seen. Turning to `C/C=C/C(=O)C1=C(C)CCCC1(C)C`, the half-maximal activity concentration (AC50) is 10.8 µM (active) in assay [8] and 16.8 µM (active) in assay [9].
`Cc1cc(C(=C2C=CC(=Nc3ccc(S(=O)(=O)O)cc3)C=C2)c2ccc(Nc3ccc(S(=O)(=O)O)cc3)cc2)cc(S(=O)(=O)O)c1N`: the call in assay [1], in [2], in assay [3], in assay [4], in [5] and in assay [6] was inactive. Also, the molecule was classed as inactive in assay [7]. Moreover, in assay [10], the AC50 is 15.5 µM (active).
As to `O=C(NCc1ncc(C(F)(F)F)cc1Cl)c1c(Cl)cccc1Cl`, the AC50 in [8] was 0.00396 µM (active); in assay [9], 0.005 µM (active).
Consider `CCCCCCC(C)(C)C(=O)O`, for which the molecule was classed as inactive in assay [1], in assay [2], in assay [3], in assay [4], in assay [5] and in assay [6]. Further, in [7], the outcome was inactive.
On to `CCCCc1ccc2ccccc2c1S(=O)(=O)O`, for which the call in assay [1], in assay [2], in assay [3], in [4], in [5] and in [6] was inactive. Further, the call in assay [7] was inactive.
For the molecule `O=C(O)c1cccc(C(=O)O)n1`, the molecule was classed as inactive in [1], in assay [2], in assay [3] and in assay [6].
As to `CCOC(=O)CN[C@@H](C(=O)N1CC[C@H]1C(=O)NCc1ccc(/C(N)=N/O)cc1)C1CCCCC1`, the AC50 in [8] is 1.25 µM (active).
Regarding `CC(C)(c1ccc(Oc2ccc(N)cc2)cc1)c1ccc(Oc2ccc(N)cc2)cc1`, the AC50 in assay [11] was 9 µM (active). The call in assay [10] was inactive.
On to `O=C(CCCN1CCC(O)(c2ccc(Cl)cc2)CC1)c1ccc(F)cc1`, for which the molecule was called inactive in assay [12], in [14], in assay [15] and in assay [7]. In addition, the AC50 in [13] is 2.55 µM (active); in assay [16], 1.65 µM (active).
With `CCCCCCCCCCCCCCCCCC[N+](C)(C)Cc1ccccc1`, the call in assay [8] and in assay [13] was inactive. In assay [9], the concentration at half-maximal activity (AC50) was 12.5 µM (active).
Turning to `CC(C)[C@@H]1CC[C@@H](C)C[C@H]1O`, the AC50 in assay [11] is 13.1 µM (active); in assay [10], 0.376 µM (active). Further, the outcome in [4], in assay [5] and in assay [7] was inactive.
Turning to `N=C(N)c1ccc(OCCCCCOc2ccc(C(=N)N)cc2)cc1`, the AC50 in assay [13] is 2.33 µM (active); in [15] it was 35.8 µM (active); in assay [16], 6.98 µM (active). For the same molecule, the molecule was called inactive in assay [17] and in [2].

For the origin of these results see PubChem BioAssay (EPA / NIEHS).
